From PubChem BioAssay
Unmarked numbers belong to inactive results. A call without a number means that no potency is given here. For some assays here: Potency and affinity values are given separately. Activity calls are given as the source filed them. Unless noted, no rule for the calls is given here.

Assays:
[1] = antimalarial activity against Dd2 strain (AID 2302;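 active = growth inhibition above 50% at the single 2 µM test dose, taken to imply half-maximal potency below 2 µM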); conditions: P. falciparum Dd2 in RBCs, LDH growth readout, 72 h; at 2 µM; stronger effect = higher value
[2] = human hepatoma cell viability loss – ATP luminescence, cytotoxicity control for P. falciparum antimalarial project, primary screen (AID 2303;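 active = inhibition above 50%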); conditions: HepG2 viability, 24-48 h, at 10 µM, stronger effect = higher value
[3] = biological target: L-lactate dehydrogenase (Plasmodium falciparum (isolate CDC / Honduras)) (UniProt Q27743); test: PfLDH activity inhibition – cell lysate, 3D7 strain, counter-screen for P. falciparum growth inhibition project (AID 2304); conditions: P. falciparum 3D7 crude extract, LDH APAD/NBT absorbance; at 2 µM; stronger effect = higher value
Sequence of L-lactate dehydrogenase (Plasmodium falciparum (isolate CDC / Honduras)) (Q27743 whole entry, looked up): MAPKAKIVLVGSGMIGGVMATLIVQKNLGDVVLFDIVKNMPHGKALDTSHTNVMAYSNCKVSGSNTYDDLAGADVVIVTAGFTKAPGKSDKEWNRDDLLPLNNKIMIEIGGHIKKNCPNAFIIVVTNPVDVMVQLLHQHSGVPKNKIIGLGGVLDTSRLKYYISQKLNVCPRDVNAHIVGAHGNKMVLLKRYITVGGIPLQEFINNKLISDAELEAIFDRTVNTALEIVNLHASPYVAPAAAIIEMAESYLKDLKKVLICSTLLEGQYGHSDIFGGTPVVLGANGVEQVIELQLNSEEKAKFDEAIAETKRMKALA

[4] = inhibition of 3D7 malaria parasite growth – strain 3D7 (AID 2306); conditions: P. falciparum 3D7 erythrocytic growth, LDH absorbance, 72 h; at 2 µM; stronger effect = higher value
[5] = biological target: Calcium-dependent protein kinase 1 (Plasmodium falciparum (isolate 3D7)) (UniProt P62344); test: PfCDPK1 kinase inhibitors, biochemical, TCAMS library (AID 1159585; cut-off not given, nearly all actives have IC50 up to about 0.98 µM;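 also: inhibitors leave more ATP so luminescence rises with inhibition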); conditions: recombinant PfCDPK1, Kinase-Glo ATP depletion luminescence
Sequence of Calcium-dependent protein kinase 1 (Plasmodium falciparum (isolate 3D7)) (P62344 whole entry, looked up): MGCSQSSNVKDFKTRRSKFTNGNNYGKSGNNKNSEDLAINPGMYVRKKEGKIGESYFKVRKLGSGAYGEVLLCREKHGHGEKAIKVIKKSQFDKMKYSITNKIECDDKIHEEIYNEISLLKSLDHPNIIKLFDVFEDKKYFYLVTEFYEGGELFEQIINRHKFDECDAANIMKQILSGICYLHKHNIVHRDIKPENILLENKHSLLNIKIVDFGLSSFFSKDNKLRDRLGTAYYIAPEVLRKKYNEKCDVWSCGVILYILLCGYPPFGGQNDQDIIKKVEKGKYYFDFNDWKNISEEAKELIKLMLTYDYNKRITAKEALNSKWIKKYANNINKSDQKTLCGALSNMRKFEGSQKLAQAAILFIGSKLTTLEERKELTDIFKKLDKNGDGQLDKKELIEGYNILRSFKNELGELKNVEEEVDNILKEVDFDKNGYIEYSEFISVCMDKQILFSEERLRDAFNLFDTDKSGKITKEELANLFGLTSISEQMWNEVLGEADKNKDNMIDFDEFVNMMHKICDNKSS

[6] = biological target: Plasmodium falciparum protein kinase 6 (PK6, PF3D7_1337100) (UniProt Q8IDW1); test: PfPK6 kinase inhibitors, biochemical, TCAMS library (AID 1159586); conditions: recombinant PfPK6, Kinase-Glo ATP depletion luminescence
Sequence of Plasmodium falciparum protein kinase 6 (PK6, PF3D7_1337100) (Q8IDW1 1-305): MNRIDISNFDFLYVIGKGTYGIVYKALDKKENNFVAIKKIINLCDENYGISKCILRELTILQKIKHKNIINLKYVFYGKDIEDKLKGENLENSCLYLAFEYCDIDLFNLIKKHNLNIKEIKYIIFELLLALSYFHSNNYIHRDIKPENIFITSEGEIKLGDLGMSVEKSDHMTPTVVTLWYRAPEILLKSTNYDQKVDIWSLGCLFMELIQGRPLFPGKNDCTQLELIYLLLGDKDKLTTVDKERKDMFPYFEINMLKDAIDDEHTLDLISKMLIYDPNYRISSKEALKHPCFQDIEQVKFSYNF

[7] = biological target: Protein kinase 7 (PK7), Plasmodium falciparum 3D7 (PF3D7_0213400) (UniProt Q7YTF7); test: inhibition of Plasmodium PK7 catalytic activity – biochemical, TCAMS antimalarial set, Kinase-Glo luminescence (AID 1159587); conditions: recombinant PfPK7, Kinase-Glo ATP depletion luminescence
Sequence of Protein kinase 7 (PK7), Plasmodium falciparum 3D7 (PF3D7_0213400) (Q7YTF7 1-343): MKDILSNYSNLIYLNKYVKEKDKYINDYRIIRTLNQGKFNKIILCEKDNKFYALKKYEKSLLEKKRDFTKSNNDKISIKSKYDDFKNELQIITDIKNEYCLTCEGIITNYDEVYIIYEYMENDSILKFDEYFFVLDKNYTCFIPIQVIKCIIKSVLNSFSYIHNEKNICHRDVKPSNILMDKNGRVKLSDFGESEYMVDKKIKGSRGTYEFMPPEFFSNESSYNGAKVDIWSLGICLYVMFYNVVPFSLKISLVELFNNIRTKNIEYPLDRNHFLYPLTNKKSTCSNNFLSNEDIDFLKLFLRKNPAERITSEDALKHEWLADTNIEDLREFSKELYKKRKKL

[8] = biological target: Calcium-dependent protein kinase 4 (Plasmodium falciparum (isolate 3D7)) (UniProt Q8IBS5); test: PfCDPK4 kinase inhibitors, biochemical, TCAMS library (AID 1159588; cut-off not given, nearly all actives have IC50 up to about 0.91 µM); conditions: recombinant PfCDPK4, Kinase-Glo ATP depletion luminescence
Sequence of Calcium-dependent protein kinase 4 (Plasmodium falciparum (isolate 3D7)) (Q8IBS5 whole entry, looked up): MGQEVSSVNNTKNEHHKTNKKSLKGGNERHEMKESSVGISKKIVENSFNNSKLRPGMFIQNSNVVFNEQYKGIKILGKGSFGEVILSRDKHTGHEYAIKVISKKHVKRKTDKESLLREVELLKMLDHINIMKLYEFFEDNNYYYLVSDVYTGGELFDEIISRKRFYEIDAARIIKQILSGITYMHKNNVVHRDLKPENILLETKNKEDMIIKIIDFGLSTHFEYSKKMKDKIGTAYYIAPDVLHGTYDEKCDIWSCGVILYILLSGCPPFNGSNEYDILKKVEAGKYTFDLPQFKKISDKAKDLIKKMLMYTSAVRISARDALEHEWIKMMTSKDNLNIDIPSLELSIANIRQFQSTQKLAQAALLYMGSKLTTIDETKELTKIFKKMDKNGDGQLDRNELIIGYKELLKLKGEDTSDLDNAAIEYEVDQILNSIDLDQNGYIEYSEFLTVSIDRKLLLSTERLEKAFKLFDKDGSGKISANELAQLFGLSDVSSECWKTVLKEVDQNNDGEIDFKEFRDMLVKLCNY

| Compound | growth inhibition [1] | inhibition [2] | inhibition [3] [%] | growth inhibition [4] | outcome [5] | outcome [6] | outcome [7] | outcome [8] |
| --- | --- | --- | --- | --- | --- | --- | --- | --- |
| CS(=O)(=O)c1cc2c(Nc3ccc(N4CCOCC4)cc3)c(C(N)=O)cnc2cc1Br | 89% (active) | -18% | -2 | 101% (active) | inactive | inactive | inactive | inactive |
| CCNC(=O)Nc1ccc(-c2cccc(-c3nc4c(C)cccc4[nH]3)c2)cc1 | 34% | 16% | -8 | 91% (active) | inactive | inactive | inactive | inactive |
| O=C(NCCCCCN1CCC(c2c[nH]c3ccccc23)CC1)Nc1cccc(Br)c1 | -3% | 39% | 3 | 84% (active) | inactive | inactive | inactive | inactive |
| N#Cc1ccc(CN2CCCN(Cc3cccc(NC(=O)c4ccc(-c5ccccc5)cc4)c3)CC2)cc1 | 12% | 33% | 0 | 88% (active) | inactive | inactive | inactive | inactive |
| c1ccc2[nH]c(Nc3ccc(Nc4nc5ccccc5[nH]4)cc3)nc2c1 | 27% | -3% | 1 | 98% (active) | inactive | inactive | inactive | inactive |
| O=C(O)CNCC(O)c1ccccc1 (stereo not given) | -5% | 7% | -5 | 96% (active) | inactive | inactive | inactive | inactive |
| CC(=O)Oc1cc(C)ccc1C1CCN(CCCCNC(=O)c2ccc(-c3ccc(C(F)(F)F)cc3)cc2)CC1 | 94% (active) | 54% (active) | -7 | 100% (active) | inactive | inactive | inactive | inactive |
| Cc1ccc(OCC2CCN(c3ncc(C(=O)NCCCN4CCCC4=O)cc3Cl)CC2)cc1 | 71% (active) | 7% | 0 | 94% (active) | inactive | inactive | inactive | inactive |
| CCN(CC)CCN(Cc1ccc(-c2ccc(C#N)cc2)cc1)C(=O)Cn1c(CCc2cccc(F)c2F)nc(=O)c2ccccc21 | 46% | 31% | -1 | 100% (active) | inactive | inactive | inactive | inactive |
| COc1cc2c(cc1OC)CN(CCCCc1ccc(NC(=O)c3cc(Cl)cc(Cl)c3)cc1)CC2 | 4% | 21% | -3 | 95% (active) | inactive | inactive | inactive | inactive |
| CCCCCCc1cc2cc(-c3nc(-c4ccc(OC)cc4)cs3)c(=O)oc2cc1O | 93% (active) | 45% | -6 | 97% (active) | inactive | inactive | inactive | inactive |
| COc1ccc([N+](=O)[O-])cc1N(Cc1ccccc1-c1ccccc1)S(=O)(=O)c1ccc(C(F)(F)F)cc1[N+](=O)[O-] | 92% (active) | 2% | -6 | 88% (active) | inactive | inactive | inactive | inactive |
| COc1cccc(Nc2nc(Nc3cccc(C#N)c3)cc(-c3ccncc3)n2)c1 | 46% | 28% | 1 | 100% (active) | inactive | inactive | inactive | inactive |
| O=[N+]([O-])c1cccc(Nc2nccc(-c3cnn4ncccc34)n2)c1 | 74% (active) | 33% | -1 | 87% (active) | inactive | inactive | inactive | inactive |
| CCOC(=O)c1ccc(NC(=O)Nc2ccc(-c3cccc(-c4nc5ccccc5[nH]4)c3)cc2)cc1 | 99% (active) | 94% (active) | -4 | 101% (active) | inactive | inactive | inactive | inactive |
| C=CC(=O)Nc1ccc(Cl)cc1C(O)c1ccccc1 (stereo not given) | 5% | -5% | 0 | 100% (active) | inactive | inactive | inactive | inactive |
| CC1CC(NCCCNc2cc(=O)c3ccccc3[nH]2)c2c(Cl)c(Cl)cc(Cl)c21 (stereo not given) | 52% (active) | 6% | 2 | 87% (active) | inactive | inactive | inactive | inactive |
| N#Cc1ccc(-c2cnc3ccc(NCc4ccc(S(N)(=O)=O)cc4)nn23)cc1 | 100% (active) | 7% | 5 | 98% (active) | inactive | inactive | inactive | inactive |
| O=S(=O)(Nc1cc2c(cc1O)CCN(C1CCC1)CC2)c1ccc(-c2ccc(F)cc2)cc1 | 99% (active) | 16% | -1 | 101% (active) | inactive | inactive | inactive | inactive |
| O=C(/C=C/c1ccc(Cl)c(Cl)c1)NC1CCC(CN2CCC(c3coc4ccccc34)CC2)CC1 (stereo not given) | 41% | 40% | 3 | 102% (active) | inactive | inactive | inactive | inactive |

| Compound | growth inhibition [1] | inhibition [2] | inhibition [3] [%] | growth inhibition [4] | outcome [5] | outcome [6] | outcome [7] | outcome [8] |
| --- | --- | --- | --- | --- | --- | --- | --- | --- |
| CC(C)N1CCC(N(Cc2ccc(-c3ccc(Cl)cc3)cc2)C(=O)Cn2c(CCc3cccc(F)c3F)nc(=O)c3ccccc32)CC1 | 70% (active) | 61% (active) | 5 | 86% (active) | inactive | inactive | inactive | inactive |
| CC[C@H](C)CNC(=O)c1cccc(-c2cccc(CN3CCC(N4CCCC4)CC3)c2)n1 | 86% (active) | 9% | 1 | 101% (active) | inactive | inactive | inactive | inactive |
| CCCC(C)c1cnc2nc(N)nc(N)c2c1C (stereo not given) | 1% | 67% (active) | 3 | 95% (active) | inactive | inactive | inactive | inactive |
| Cc1sc(N2CCCCC2)nc1C(=O)Nc1ccc(F)cc1C(F)(F)F | 35% | -18% | 2 | 86% (active) | inactive | inactive | inactive | inactive |
| Cc1cccc2[nH]c(-c3ccc(-c4cccc(NC(=O)c5cnn6cccnc56)c4)cc3)nc12 | 29% | 100% (active) | -4 | 91% (active) | inactive | inactive | inactive | inactive |
| COc1ccc2nc(-c3ccccc3)cc(NN=Cc3ccc([N+](=O)[O-])o3)c2c1 | 99% (active) | 90% (active) | -7 | 100% (active) | inactive | inactive | inactive | inactive |
| COc1ccc(-c2cccc(NC(=O)c3ccc(Cl)cc3)c2)cc1CNC(C)C | 44% | 53% (active) | -4 | 101% (active) | inactive | inactive | inactive | inactive |
| COc1ccc(CNc2ccnc(-n3cnc4cc(C)c(C)cc43)n2)cc1Cl | 100% (active) | 6% | -8 | 100% (active) | inactive | inactive | inactive | inactive |
| Cc1cc(C(=O)N(Cc2ccc(-c3ccc(CNCCc4ccc(S(C)(=O)=O)cc4)cn3)cc2)C(C)CN(C)C)ccc1[N+](=O)[O-] (stereo not given) | 46% | 17% | -1 | 99% (active) | inactive | inactive | inactive | inactive |
| O=[N+]([O-])c1ccc(Nc2nc(NCc3ccccc3)nc(NN=Cc3ccccc3[N+](=O)[O-])n2)cc1 | 99% (active) | 18% | -9 | 101% (active) | inactive | inactive | inactive | inactive |
| COc1ccc(Oc2ccc(-c3c(C)[nH]c(C)c(Cl)c3=O)cc2)cc1 | 97% (active) | -2% | -3 | 97% (active) | inactive | inactive | inactive | inactive |
| COc1ccccc1C1CN(Cc2coc3ccccc3c2=O)Cc2ccccc2O1 (stereo not given) | 61% (active) | 4% | 2 | 87% (active) | inactive | inactive | inactive | inactive |
| O=C(C=CC(=O)N1CCCCC1)NCc1ccccc1 | -3% | 6% | -2 | 100% (active) | inactive | inactive | inactive | inactive |
| Cc1ccc(-c2ccc(Cl)cc2Oc2cnc(N)nc2N)o1 | 3% | 15% | -2 | 102% (active) | inactive | inactive | inactive | inactive |
| CN(C)c1ccc(-c2csc(C(=O)NCC3CCN(CCC(C)(C)C)C3)c2)cc1 (stereo not given) | 16% | 29% | 4 | 87% (active) | inactive | inactive | inactive | inactive |
| CN1CCCN(c2ccnc3cc4c(cc23)N(C(=O)c2ccc(C(F)(F)F)cc2)CC4)CC1 | 63% (active) | 10% | 1 | 101% (active) | inactive | inactive | inactive | inactive |
| Cc1[nH]c2ccc(NS(C)(=O)=O)cc2c1C1CCN(CCC2CCN(C(=O)/C=C/c3ccc(Cl)c(Cl)c3)CC2)CC1 | 94% (active) | 23% | -1 | 100% (active) | inactive | inactive | inactive | inactive |
| O=C(Nc1ccc(Cl)cc1)Nc1ccc(OCC(O)CN2CCCCC2)cc1 (stereo not given) | 13% | 18% | -1 | 83% (active) | inactive | inactive | inactive | inactive |
| Cc1cc(C)cc(OCC(O)CN(CCN2CCOCC2)C(=O)Nc2ccc(Br)cc2)c1 (stereo not given) | 19% | 7% | 0 | 85% (active) | inactive | inactive | inactive | inactive |
| NC1=NC(c2ccccc2)(c2ccccc2)C(=O)N1Cc1ccc(-c2ccncc2)cc1 | 74% (active) | 20% | 5 | 96% (active) | inactive | inactive | inactive | inactive |
